Test results: PubChem BioAssay (NCI)
About 79,000 compounds went through this panel and 15% of them were active in at least one assay; those are over-represented in the sample as a whole. No stated cut-off is given here; in the data, active means growth inhibition above about 70%; inactive means the rest.

What was measured:
[1] = NCI Yeast Anticancer Drug Screen. Data for the rad50 strain (AID 155);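 further: 0% = growth of vehicle-only cultures of the same strain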; conditions: S. cerevisiae rad50 strain growth inhibition; at 50.0 µM; active compounds read high
Summary of the method: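 A DNA repair-deficient yeast mutant serves as the test organism; compound-induced growth inhibition is calculated against vehicle-treated cells.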

[2] = NCI Yeast Anticancer Drug Screen. Data for the mec2-1 strain (AID 157); conditions: S. cerevisiae mec2-1 strain, at 50.0 µM, active compounds read high
Summary of the method: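 Test agents were screened against the mec2-1 yeast strain, with defined DNA repair or cell cycle alteration. Growth was scored as inhibition against vehicle-only controls.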

[3] = NCI Yeast Anticancer Drug Screen. Data for the sgs1 mgt1 strain (AID 161);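 further: 0% = growth of cultures given vehicle only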; conditions: S. cerevisiae sgs1 mgt1 strain, at 50.0 µM, active compounds read high
Summary of the method: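 Test agents were incubated with a DNA-repair-mutant yeast strain. Growth was then read and compared against vehicle-treated controls.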

[4] = NCI Yeast Anticancer Drug Screen. Data for the cln2 rad14 strain (AID 165);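 further: 0% = growth equal to vehicle treated cultures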; conditions: S. cerevisiae cln2 rad14 strain, at 50.0 µM, active compounds read high
Summary of the method: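 Growth of compound-exposed yeast (cln2 rad14 genotype) measured and expressed as inhibition relative to vehicle.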

[5] = NCI Yeast Anticancer Drug Screen. Data for the bub3 strain (AID 167); conditions: S. cerevisiae bub3 mutant strain, at 50.0 µM, active compounds read high
Summary of the method: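 Inhibition values come from growth of compound-treated mutant yeast normalised to vehicle-treated controls.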

[6] = NCI Yeast Anticancer Drug Screen. Data for the mlh1 rad18 strain (AID 175); conditions: S. cerevisiae mlh1 rad18 strain growth inhibition; at 50.0 µM; active compounds read high
Summary of the method: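 In this whole-cell yeast screen, a strain with altered DNA damage repair is challenged with compound, and its growth is measured against matched vehicle-treated controls.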

Measured: growth inhibition

CNC(=O)N(C)c1cc(N(C)C)nc(OC)n1
inactive: [1] -16.4% | [2] -34.6% | [3] -19.4% | [4] -9.4% | [5] -20.8% | [6] -23.4%

COC(=O)CC(C(C(=O)OC)C(=O)OC)N1C(=O)OC(c2ccccc2)C1c1ccccc1 (stereo not given)
inactive: [1] 7.75% | [2] -10.5% | [3] -2.95% | [4] 9.4% | [5] -18% | [6] 3.4%

CCCCNc1ccc2c(C)c(Cc3ccccc3)c(=O)oc2c1
inactive: [1] 9.3% | [2] -7.5% | [3] 20.3% | [4] 2.35% | [5] 4.65% | [6] -11%

C=CCN(CC=C)c1ccccc1
inactive: [1] 24.1% | [2] 5.6% | [3] 25.4% | [4] 19.2% | [5] 14.6% | [6] 34.4%

COc1cc(C(=O)O)c([N+](=O)[O-])c(OC)c1OC
inactive: [1] -12.3% | [2] -6.35% | [3] -18.1% | [4] -11.2% | [5] -29.9% | [6] -7.5%

O=Cc1c2c(cc3c1CC1(C3)Cc3cc4c(c(C=O)c3C1)CCCC4)CCCC2
inactive: [1] 5.25% | [2] 11.6% | [3] 4.4% | [4] 25.3% | [5] 17.3% | [6] 25.1%

CC(C)CC(=O)CC(=O)C(C)(C)C.CC(C)CC(=O)CC(=O)C(C)(C)C.CC(C)CC(=O)CC(=O)C(C)(C)C.CC(C)CC(=O)CC(=O)C(C)(C)C.[Ce]
inactive: [1] 3% | [2] 19% | [3] 55.4% | [4] -16.1% | [5] 2.6% | [6] 47.1%

NC(=O)c1nnn2c1nc(N)c1cc(Cl)ccc12
inactive: [1] -28.4% | [2] -26.6% | [3] -9.55% | [4] -18.4% | [5] -27.6% | [6] -22.6%

CC(=O)N=C1N(/C=C2\C(=O)Oc3ccccc3C2=O)C(=O)/C(=C/c2ccccc2Cl)N1C
inactive: [1] -13.2% | [2] -21.9% | [3] -25.7% | [4] 10.2% | [5] -16.9% | [6] -8.35%

COC(=O)C#Cc1cccc(OC)c1OC
inactive: [1] 22.1% | [2] 14.9% | [3] 22.9% | [4] -31.2% | [5] 12.3% | [6] 10.2%

COc1cc2c(cc1OC)C(N)CC2=O (stereo not given)
inactive: [1] 3.15% | [2] 1.4% | [3] -7.25% | [4] 3.65% | [5] 0.5% | [6] -75.3%

O=C1NC(=O)C(=C/C=C/C=C\C2C(=O)NC(=O)NC2=O)C(=O)N1
inactive: [1] -15.1% | [2] -38.4% | [3] -10.1% | [4] 2.1% | [5] -23.1% | [6] -10.6%

CN(Cc1ccccc1)C(=O)c1ccccc1C(=O)O
inactive: [1] -9.2% | [2] -2.85% | [3] -4.75% | [4] -15.9% | [5] -4.95% | [6] 13.2%

C=CCNCc1cc(Cl)cc(Cl)c1O
inactive: [1] -8.35% | [2] -4.4% | [3] -19.1% | [4] -51.1% | [5] -10.2% | [6] 17.2%

Cc1cc[n+](CC(=O)CC(O)(C(F)(F)F)C(F)(F)F)cc1
inactive: [1] -9% | [2] 5.7% | [3] 15.2% | [4] -4.1% | [5] -6.95% | [6] -1.6%

CCSc1ncnc2nc[nH]c12
inactive: [1] 9% | [2] -8.8% | [3] 4.4% | [4] -18.4% | [5] -9.55% | [6] 8.4%

CC(=O)Nc1ccc(S(=O)(=O)N/N=C\CC(C)C)cc1
inactive: [1] -19.4% | [2] -14.2% | [3] -26.2% | [4] -6.95% | [5] -46% | [6] -27.2%

Cc1ccc(C)c(I)c1
inactive: [1] 7.2% | [2] -3.55% | [3] 6.1% | [4] -9.95% | [5] -2.55% | [6] 14.1%

O=[N+]([O-])C(CO)(CO)c1ccccc1
inactive: [1] 25.3% | [2] 2.4% | [3] 6% | [4] 18.8% | [5] 3.55% | [6] 15.7%

Cc1cccc(/C=C(\C#N)C(=O)c2ccccc2)c1
inactive: [1] -10.6% | [2] 15.3% | [3] -13.6% | [4] 5.75% | [5] -5.25% | [6] 21.2%
